Screening results from PubChem.
Shown are actives, neighbours in structure and some others; about 3.9% of the full set was active somewhere.
esBAF inh = Bmi1 luciferase reporter increase in mESCs, primary screen, esBAF inhibitor project, mouse ES cells, Bmi1 luciferase knock-in, single point; 24 h; 100% = twice the neutral-well signal; reporter increase, % at 12.5 µM; 350,000 compounds, 2% hits; in the data active means activation above about 40%;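 further: 0% = median of the plate's neutral control wells and 100% = double that signal; a rise in the Bmi1 reporter signal indicates esBAF inhibition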
HSF1 inh = HSF1 inhibitors in luciferase reporter cells, primary screen, cell-based, NIH3T3, luminescence; NIH3T3-HGL HSE-luciferase, MG132-induced, luminescence 8 h; stronger effect = lower value; activity change, negative = inhibition, % at 7.5 µM (by protocol); 300,000 compounds, 0.77% hits;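 active means more than half of replicate wells show activity change below -50%, luminescence cut by over half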;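 further: luciferase reports HSF-1 transcriptional activity via heat shock element; 0% = median of DMSO wells and -100% = zero luminescence signal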
HSF1 activator = HSF-1 activators, primary screen, NIH3T3-HGL cells, MG132 stress, luminescence, single point. activation, % at 9 µM. NIH3T3-HGL HSF-1 luciferase reporter, 8 h; 100% = twice DMSO control signal. 300,000 compounds, 1.7% hits;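 active means mean replicate activation of at least 50% with a set share of replicates each reaching 50%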;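 further: 0% = median of the neutral control wells and 100% = twice that signal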
MITF TRPM1 HTS = activators of MITF-driven TRPM1 promoter reporter, primary screen, cell-based, SK-MEL-5, luciferase, single point; AID 588334, 2011; activation, % at 12.5 µM; SK-MEL-5 TRPM1-promoter luciferase, 24 h; % of positive control, neutral wells = 0; 300,000 compounds, 0.75% hits;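 active means mean activation of at least 80% with every replicate also reaching 80%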;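 further: 0% = neutral control wells and 100% = parthenolide positive control wells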
Wnt act = Wnt/beta-catenin pathway activators, primary screen, cell-based, plate reader, single point | Wnt/beta-catenin reporter cell assay, activator | activation, % at 9.35 µM | 300,000 compounds, 1.2% hits | AID 743398, 2014; in the data active means activation above about 30%, passing the limit was not always enough;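 further: 0% = neutral control wells and 100% = positive control wells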
Numbers without * were called inactive.

How did CN(C)C(=O)C[C@@H]1C[C@@H]2c3cc(NS(=O)(=O)c4ccccc4)ccc3O[C@@H]2[C@@H](CO)O1 do in these assays?
esBAF inh: -7

What do the screens show for `COc1ccc(-c2cc(C(=O)Nc3cc(C)ccc3O)no2)cc1`?
esBAF inh: 22; HSF1 inh: 23; HSF1 activator: 68*; MITF TRPM1 HTS: 41; Wnt act: -6

Results for CCOC(=O)c1cnc(SCc2ccccc2)nc1N ?
esBAF inh: 79*; HSF1 inh: 11; HSF1 activator: 15; MITF TRPM1 HTS: 107*

Results for C/C=C/c1ccc([C@H]2[C@@H](CO)N(C(=O)COC)[C@H]2CNC(=O)CC)cc1 ?
esBAF inh: 2

Results for CCOC(=O)c1cc2c(nc1N)CCCC2 ?
HSF1 inh: 1; HSF1 activator: 8; MITF TRPM1 HTS: 7; Wnt act: 7

What do the screens show for `COc1ccc(-c2cc(C(=O)NCC3CCCO3)on2)cc1OC` (stereo unspecified)?
esBAF inh: 4; HSF1 inh: -3; HSF1 activator: 24; MITF TRPM1 HTS: 8; Wnt act: 0

Results for COC(=O)c1ccc(/C=N/N2CCN(Cc3ccc(Cl)cc3)CC2)cc1 ?
HSF1 inh: -6; HSF1 activator: 1; Wnt act: 51*

What do the screens show for `CC(=O)c1cccc(NC(=S)NC(=O)c2ccccc2)c1`?
HSF1 inh: 22; HSF1 activator: 55*; MITF TRPM1 HTS: inconclusive

What do the screens show for `Cc1cccc(NC(=O)CSc2nnc(-c3ccccc3C)o2)c1`?
esBAF inh: 44*; HSF1 inh: 19; HSF1 activator: inconclusive; MITF TRPM1 HTS: 80

Results for CCOC(=O)C1=NN(C(=O)c2ccc(OC)cc2)C(O)(c2ccc(Cl)cc2)C1 (stereo unspecified) ?
HSF1 inh: 53; HSF1 activator: 80*; MITF TRPM1 HTS: 11; Wnt act: -1

What do the screens show for `Cc1noc(C)c1S(=O)(=O)Nc1cccc2c1O[C@H](CN(C)C(=O)Nc1ccc(C(F)(F)F)cc1)[C@H](C)CN([C@@H](C)CO)C2=O`?
esBAF inh: 2

Results for O=C(N[C@H]1C=C[C@H](CC(=O)N2CCc3ccccc3C2)O[C@H]1CO)C1CCC1 ?
esBAF inh: -1

Results for O=C(C[C@H]1CC[C@@H]2[C@H](COC[C@@H](O)CN2Cc2cc(F)ccc2F)O1)N[C@H]1CCN(Cc2ccccc2)C1 ?
esBAF inh: -4

How did O=C(/C=C/c1ccc(Cl)cc1)NC(=S)Nc1ccc(NC(=O)c2ccco2)cc1 do in these assays?
HSF1 inh: 32; HSF1 activator: 64*; MITF TRPM1 HTS: -15

What do the screens show for `Cc1ccc(OC(=O)c2ccc(C)c(C)c2)cn1`?
esBAF inh: 8; HSF1 inh: 31; HSF1 activator: 54*; MITF TRPM1 HTS: 12; Wnt act: 1

How did CO[C@@H]1CN(C)C(=O)c2ccc(NC(=O)C3CC3)cc2OC[C@@H](C)N(C(=O)c2ccccc2)C[C@H]1C do in these assays?
esBAF inh: 3

What do the screens show for `Cc1c(OCc2ccccc2)c(=O)ccn1Cc1ccccc1`?
esBAF inh: 56*; HSF1 inh: 11; HSF1 activator: -4; MITF TRPM1 HTS: 56

What do the screens show for `CC(C)C#Cc1ccc2c(c1)O[C@H](CN(C)C(=O)C1CC1)[C@@H](C)CN([C@@H](C)CO)S2(=O)=O`?
esBAF inh: 6

Results for C[C@H]1CN([C@@H](C)CO)C(=O)Cc2cc(NS(=O)(=O)c3ccccc3)ccc2O[C@H]1CN(C)S(C)(=O)=O ?
esBAF inh: 0

Results for O=C(Nc1ccccc1)SC1CCCCC1 ?
esBAF inh: 83*; MITF TRPM1 HTS: 79; Wnt act: 9

What do the screens show for `CC1/C(=N/O)CC(c2ccco2)NC1c1ccco1` (stereo unspecified)?
HSF1 inh: 4; HSF1 activator: 31; MITF TRPM1 HTS: -4

How did Cc1ccc(C)c(NC(=O)CCc2c(C)nn(-c3ccc(N4CCCCC4)nn3)c2C)c1 do in these assays?
esBAF inh: 4; HSF1 inh: 18; HSF1 activator: 22; MITF TRPM1 HTS: 10; Wnt act: 6

How did CC(C)c1cc(CNC(=O)CCc2nnc(CCCc3ccccc3)o2)on1 do in these assays?
HSF1 inh: 2; HSF1 activator: 26; MITF TRPM1 HTS: 52; Wnt act: inconclusive

How did Cn1cnc(S(=O)(=O)N[C@H]2C=C[C@@H](CC(=O)Nc3ccccc3)O[C@@H]2CO)c1 do in these assays?
esBAF inh: 3

How did Cc1ccc2occ(/C=C/C(=O)c3ccccc3O)c(=O)c2c1 do in these assays?
esBAF inh: 51*; MITF TRPM1 HTS: 77; Wnt act: 4

How did C[C@@H]1CN([C@H](C)CO)C(=O)c2cc(NC(=O)C3CCCCC3)ccc2O[C@@H](C)CCCCO[C@@H]1CN(C)C(=O)Nc1ccccc1 do in these assays?
esBAF inh: 4

What do the screens show for `COc1cc(C2NC(=O)NC(C)=C2C(=O)OCC2CCCCC2)cc(Cl)c1O` (stereo unspecified)?
esBAF inh: 2; HSF1 inh: 8; HSF1 activator: 35; MITF TRPM1 HTS: -4; Wnt act: 0

What do the screens show for `CCN(CC)S(=O)(=O)c1cc([N+](=O)[O-])ccc1NNC(=O)Nc1ccccc1OC`?
esBAF inh: 5; HSF1 inh: 20; HSF1 activator: 71*; MITF TRPM1 HTS: 1; Wnt act: -4

Results for Cc1ccsc1/C=C/c1ccc2cccc(O)c2n1 ?
HSF1 inh: 46; HSF1 activator: 71*

How did O=C(Nc1cnc2ccccn2c1=O)c1ccc(Cl)cc1 do in these assays?
esBAF inh: 43*; HSF1 inh: 14; HSF1 activator: 33; MITF TRPM1 HTS: 86*

What do the screens show for `c1ccn(-c2ccc(N3CCOCC3)cc2)c1`?
esBAF inh: 13; HSF1 inh: -62*; HSF1 activator: -68; MITF TRPM1 HTS: 20
